# From the supplement of paper PMC10105736
# ± gives the standard deviation of the averaged measurements.
# Legend:
# Assay in all cases: MAPPIT interaction score (arbitrary units); higher = stronger binary interaction signal, active = hit call of the paper;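 active = MAPPIT score above the 99th percentile of random reference set scores in the same batch; inactive = at or below it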
# Fkbp12 = conditions: MAPPIT configuration: N-N; pair source set: DPIM
# Fkbp39 = conditions: pair source set: Lit-BM-16
# FoxP = conditions: MAPPIT configuration: N-N; pair source set: Curagen_high_conf
# GILT1 = conditions: MAPPIT configuration: N-N; pair source set: Curagen_low_conf
# Mad1 = conditions: MAPPIT configuration: N-N; pair source set: screen_1
# GILT3 = conditions: MAPPIT configuration: N-N; pair source set: Finley_Y2H
# Gem2 = conditions: MAPPIT configuration: N-N; pair source set: Lit-BM-16
# Smn = conditions: MAPPIT configuration: N-N; pair source set: screen_2
# GluRIIC = conditions: MAPPIT configuration: N-N; pair source set: Lit-BS-16
# Gnpnat = conditions: MAPPIT configuration: N-N; pair source set: screen_1
# Jhbp2 = conditions: pair source set: RRS
# Gs1 = conditions: pair source set: RRS
# GstD8 = conditions: MAPPIT configuration: N-N; pair source set: screen_1
# GstE4 = conditions: MAPPIT configuration: N-C; pair source set: RRS
# PGRP-LE = conditions: pair source set: Lit-BM-16
# Wee1 = conditions: MAPPIT configuration: N-N; pair source set: Curagen_high_conf
# 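Also: HEK293T cells with Epo stimulation, STAT-responsive firefly luciferase reporter, fold induction versus unstimulated cells divided by the larger fold induction of two negative controls lacking either bait or prey.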
binder,measurement,setting,value
sigmar (protein) MADNVFKSHDIGLRAQKKILSRMATKNIAKTFIDGTTASLLDNLYRLCKMHTGNKAKAEKLIKNIIKIVIKIGVLHRNNQFSDEELQKAELFKRKFQNTQLSIISFYEVDFTFDLPYLQKSIAESQVALKSIVQPHLTEKSLGRIDEVFDFFGEEALLETAFRPDSPYREVMGKIVADINAAMETGDI,MAPPIT interaction score,Fkbp12,-0.294 (inactive)
Fkbp39 (protein) MSMFWGLNMKPERKYSQTIIKSFHISGVALDKGQEAKLYLAAEKQEYIVATVTKAIPQVALDLNFSKGDRIMFYTAGDASVSLLGYLHDIDSEDDEDDDQMTIENLLNSKAIKNSKKSEDDEDENESGEEDEEDTDDDSQIIEEYESFLENGEEEDDDDVDEDNEESGEEDEQDSDDSEAEEEQPKAKVAKLSPGASAKKSGKEQNGVAKKEEAKQQQKKKEKPEAKKEQPKAKEPAKQQPASKDPRTITGGVKIVDQVVGKGEEAKQGKRVSVYYIGRLQSNNKTFDSLLKGKPFKFALGGGEVIKGWDVGVAGMKVGGKRVITCPPHMAYGARGAPPKIGPNSTLVFEVELKAVH,MAPPIT interaction score,Fkbp39; MAPPIT configuration: N-C,3.82 (active)
same,MAPPIT interaction score,Fkbp39; MAPPIT configuration: N-N,2.59 ± 0.55
mats (protein) MDFLFGSRSSKTFKPKKNIPEGTHQYDLMKHAAATLGSGNLRNAVALPDGEDLNEWVAVNTVDFFNQINMLYGTITEFCTEETCGIMSAGPKYEYHWADGLTVKKPIKCSAPKYIDYLMTWVQDQLDDETLFPSKIGVPFPKNFHSSAKTILKRLFRVYAHIYHQHFTEVVTLGEEAHLNTSFKHFIFFVQEFNLIERRELAPLQELIDKLTAKDERQI,MAPPIT interaction score,FoxP,1.25 (inactive)
me31B (protein) MMTEKLNSGHTNLTSKGIINDLQIAGNTSDDMGWKSKLKLPPKDNRFKTTDVTDTRGNEFEEFCLKRELLMGIFEKGWERPSPIQEAAIPIALSGKDVLARAKNGTGKTGAYCIPVLEQIDPTKDYIQALVMVPTRELALQTSQICIELAKHLDIRVMVTTGGTILKDDILRIYQKVQLIIATPGRILDLMDKKVADMSHCRILVLDEADKLLSLDFQGMLDHVILKLPKDPQILLFSATFPLTVKNFMEKHLREPYEINLMEELTLKGVTQYYAFVQERQKVHCLNTLFSKLQINQSIIFCNSTQRVELLAKKITELGYCCYYIHAKMAQAHRNRVFHDFRQGLCRNLVCSDLFTRGIDVQAVNVVINFDFPRMAETYLHRIGRSGRFGHLGIAINLITYEDRFDLHRIEKELGTEIKPIPKVIDPALYVANVGASVGDTCNNSDLNNSANEEGNVSK,MAPPIT interaction score,GILT1,0.228 (inactive)
same,MAPPIT interaction score,Mad1,0.203 (inactive)
fog (protein) MSPPNCLLAVLALTVFIGANNALPITSRPIEGNVQRMVWEDWVNLDPEQRNLTKEKKITAKSIFTLPFRHCPQGHTLFNQLCIPQSNIDPTDLVKQELILAGGSNGSPPPPPIGDYDYGDDEESEEIVYDLSVIPTAMQDGLPPSVGTGDQALPSEDAPLKFNIFEKKFPTGTGEHEEMPLPPDMAAATYAKNISTTPETSTSITPTSTTTFAVPSVPSGEASNRIPGGVDLLAAPSDAFSTSTTLSMPTSNTTTTSNKDIGQVESIVLPADQEHDGLVHLVTSSLSDNDSDDSSTTLNGFNAEADLAQLLKVDAFWPVYDGSIELLPPLFSHRKVAPPLSADQDVKTKHAVDAAEKVGAELEEEVGEEEVTATDILPSEEDEYTTETATTTGDTTVAEASMDTSTATSTSGQSSPHPPEEPEIDERENRLVLIKSKVQPVQLTTTTSATATTAADVANSSSSTDRFHYQHFVEDESSTTTATPEPSSSTPGDPIEQSDMPASDNDNLMTNTIGGRGDDDDDGGHKATSEIHVQQELRLINELVKGKQRQQHQPQKQQLEPTSTEITSALTSTSTEDATTTTTTTTAYTNWSKVMPQLGQSTSETAATTETVATSGQVNEISLTATSASTEVKHFSITNRSYRNSKIIREDRLTVEPEGIVESAASTESAGTAATTPNSSSNPDGYTPLWWLPSIGWRLDRHLDGNGEDQSLLLRFFSTFRGSNTAATTR,MAPPIT interaction score,GILT3,-0.488 (inactive)
Smn (protein) MSDETNAAVWDDSLLVKTYDESVGLAREALARRLADSTNKREEENAAAAEEEAGEISATGGATSPEPVSFKVGDYARATYVDGVDYEGAVVSINEEKGTCVLRYLGYENEQEVLLVDLLPSWGKRVRREQFLIAKKDEDEQLSRPKASAGSHSKTPKSSRRSRISGGLVMPPMPPVPPMIVGQGDGAEQDFVAMLTAWYMSGYYTGLYQGKKEASTTSGKKKTPKK,MAPPIT interaction score,Gem2,6.28 (active)
same,MAPPIT interaction score,Smn,6.24 (active)
cora (protein) MPAEIKPSAPAEPETPTKSKPKSSSSSHGKPALARVTLLDGSLLDVSIDRKAIGRDVINSICAGLNLIEKDYFGLTYETPTDPRTWLDLEKPVSKFFRTDTWPLTFAVKFYPPEPSQLKEDITRYHLCLQVRNDILEGRLPCTFVTHALLGSYLVQSEMGDYDAEEMPTRAYLKDFKIAPNQTAELEDKVMDLHKTHKGQSPAEAELHYLENAKKLAMYGVDLHPAKDSEGVDIMLGVCASGLLVYRDKLRINRFAWPKILKISYKRHHFYIKIRPGEFEQYESTIGFKLANHRAAKKLWKSCVEHHTFFRLMTPEPVSKSKMFPVFGSTYRYKGRTQAESTNTPVDRTPPKFNRTLSGARLTSRSMDALALAEKEKVARKSSTLDHRGDRNADGDAHSRSPIKNKKEKDADKEAKLREKKQKEKEEKERKEREKRELEEKKKAEKAAKAALAAGAAAGAAVNGNDELNDSNKSDKSSGRRGVGIFSSGRKSKSGSPSKDGKDKSGKDKDKEVGRLGLVVTSGLGDNQQDQNLDEAARNAAKNRGSTTPGVTRQYEYAVDNDGNTSPTRKSYTPGGFRYDQDPNSRKSGADGQEQLSPTSQQKKIGLAFNYAPGNENALKETAEKLKAGQLSPRTQDKLNRGQLSPKSRAKLLQDPLLSPTTRAKLQGSAVDAAAVPLSDSQKRSYSPTKGPQGYSSGAPGSYKPISDPTADFLESQRYNKEPGYVGPSKADVAAGLAGAAGSKKPGSPTKTGKGAPGAAAAAAAGAAGAAAAAAKPKKRRVKIMVITSKFDPSTKRIDAENGSIEHSTGILDPATGLIDTKYGVIDPKKGTLEALNTKTGKKEVFQGDVDGKTGNLHLVSGVADPKTGRLDDTLGQIVCITPQDNPVVELTVITSRIDPATGKIDTVNGDVERSLGVLNLDTGLLDTKYGEINTRTGELKAIDPKSGKIVVSKNVKVDPGTGQITILGIVDPKTNKIDPNQGRLIEVGQQIDPIVEVTSLAGKFDSKRNIIDPKTAQVETSGGQFDPKAGKIDTKYGQIDLVKHTITFNDPKSGKTVTRDIKIEPTTGQIVLKNQVNPKNNKPDKDYARIISLRIVQQRVDPATKAPITEVSASKDKDIVVDPKSNQIWVPTGATDPATKEQQYISSSVDPKTGYVITIYGYLDPKTNEIKKQTKLDPNTIKIEPTSGKIYTATGEVDQATGEPLYAATQVDPESGEVYTKLARVDPKTGKIVIVRILLISKTDERGRPEEIDPSTCEIDPVSGRVLKFFNKTVYVYNMIDPVTGEIVQVDPNDPRFAGARTTVTHTMTLTGEIDPVTGRIKSEYGDIDPNTGDIDPATAVTDPVTGKLILNYAQIDPSHFGKQAQVQTTTETVPITRQQFFDGVKHISKGALRRDSEGSSDDDMTAQYGADQVNEILIGSPAGQAGGKLGKPVSTPTVVKTTTKQVLTKNIDGVTHNVEEEVRNLGTGEVTYSTQEHKADATPTDLSGAYVTATAVTTRTATTHEDLGKNAKTEQLEEKTVATTRTHDPNKQQQRVVTQEVKTTATVTSGDQYQRRDSVSSTSSGDSGTPIDGPYDGASVVRTDNQKSPLFTTSATTGPHVESTRVVLGEDTPGFSGHGEIISTQTVSSKTRTVETITYKTERDGIVETRVEQKITIQSDGDPIDHDKALAEAIQEATAMNPDMTVEKIEIQQQTQ,MAPPIT interaction score,GluRIIC,-0.379 (inactive)
Gnpnat (protein) MVQLTEETYLYDPNLLLKLDFHRSPANFKPFISAANPGEPWMKVRPLKDTDYDRGFLQLLSQLTHVGNVNRTQFLTRFSQMKASGDYFVTVIEDTRKNEIIGAASLVIERKFIHNCAVRGRLEDVVVNDTYRGKQLGKLIVVTVSLLAEELGCYKMSLDCKDKLIKFYESLGYVAIPGNSNSMTIRYDEGPTLKRNATSAGSSGTVGDSCQTVSLDFAS,MAPPIT interaction score,Gnpnat,5.14 (active)
same,MAPPIT interaction score,Jhbp2; MAPPIT configuration: N-C,-0.259 (inactive)
same,MAPPIT interaction score,Jhbp2; MAPPIT configuration: N-N,0.242 (inactive)
cactin (protein) MPKEKSKHRHRSRSRERRDHRSPDPRSSRNRDRDREREREKDRDHRDHRDKERDQRREREKDKSRDKKREHKSRRRRSSSSSSSPSSSTSSSVPGAPRSPLVKSPMKLLQTLEARRLVEQKDRQRKKEELKAHETPEEKRARRLREKQAKEQRRRERMGWDNEYQTYSNEDNPFGDSNLTSTFHWGKKLEVEGLSNLSTKTVEVLSLQKQLENRRELEKVKKRRQERELERQVREDDLMMQQRAKEAVQFREWQRQEDQFHLEQARLRSEIRIRDGRAKPIDLLAQYVAAGNEPLEECLEMQMHEPYVLLNGLPVEELEDLLVDIKVYEELEQGKHIDFWNDMITIVQDELQRQQKLEAENSSLNQRRDGIHQAVVKDVADIFRGKNAQQLEEMRHRIEAKISGRADGVDISYWESLLSQLKAHMARARLRDRHQALLREKLSLLKRENDNETLQEKVAPQVKEEEMETQDAEDPEVEEGSPEDEEDPLNELRKTVRLYQAGNYSPRYIREEDFTGRRAQNEDVDEPEAEGLLYEEEDDERRTQRQRLLILHPERVDNNQLTPQELRMRNEAKQGMQGDEAEFSVETTLDAVPQLATDKYRPRKPRYFNRVHTGFEWNKYNQTHYDMDNPPPKIVQGYKFNIFYPDLMDKSQTPQYFLTPCADNGDFAVLRFHTGPPYEDIAFKIVNREWEFSYKRGFRCQFHNNIFQLWFHFKRYRYRR,MAPPIT interaction score,Gs1; MAPPIT configuration: N-C,0.448 (inactive)
same,MAPPIT interaction score,Gs1; MAPPIT configuration: N-N,0.325 (inactive)
GstD1 (protein) MVDFYYLPGSSPCRSVIMTAKAVGVELNKKLLNLQAGEHLKPEFLKINPQHTIPTLVDNGFALWESRAIQVYLVEKYGKTDSLYPKCPKKRAVINQRLYFDMGTLYQSFANYYYPQVFAKAPADPEAFKKIEAAFEFLNTFLEGQDYAAGDSLTVADIALVATVSTFEVAKFEISKYANVNRWYENAKKVTPGWEENWAGCLEFKKYFE,MAPPIT interaction score,GstD8,5.85 (active)
PGRP-LE (protein) MSESGIKKLSQERTREWLASQEDEELESIAESSVVDSLDYDYTEEEEDADQNTSEEISTMTLGTQIATKKHSIISDTIRDLMNSINSIQTLGNVNISNSTNVHIGNVTNINGNIQIIADGLTQNRRDRRHVSPPRDNAPKTPTHFEDDYQDESEERVRSDVFIRRQKFKIPKELSAIIPRSSWLAQKPMDEPLPLQLPVKYVVILHTATESSEKRAINVRLIRDMQCFHIESRGWNDIAYNFLVGCDGNIYEGRGWKTVGAHTLGYNRISLGISFIGCFMKELPTADALNMCRNLLARGVEDGHISTDYRLICHCQCNSTESPGRRLYEEIQTWPHFYNIEEEEQ,MAPPIT interaction score,GstE4,0.646 (inactive)
same,MAPPIT interaction score,PGRP-LE; MAPPIT configuration: N-C,3.96 (active)
same,MAPPIT interaction score,PGRP-LE; MAPPIT configuration: N-N,4.49 (active)
same,MAPPIT interaction score,Wee1,2.63 (active)
